# Assay results: paper PMC11062922 (Nature Chemical Biology, 2023)
# Where two headings read alike, the source gives them in different places.
# Experiments:
# Design in all cases: species or system human, MV4-11 + K-562 + COLO205 + SK-N-BE2 + OVCAR-8
# ARAF = settings: read-out: apparent Kd; compound concentrations: 100 nM and 1000 nM (sheet 'Samples'), CATDS: 5.7058151547421603E-2; n = 1
# AURKB = settings: read-out: apparent Kd; compound concentrations: 100 nM and 1000 nM (sheet 'Samples'), CATDS: 7.6313270646160003E-2; n = 1
# CDK10 = settings: read-out: apparent Kd; compound concentrations: 100 nM and 1000 nM (sheet 'Samples'), CATDS: 4.7356603246951401E-2; n = 1
# EIF2AK1 = settings: read-out: apparent Kd; compound concentrations: 100 nM and 1000 nM (sheet 'Samples'), CATDS: 9.9444074650609393E-2; n = 1
# FN3K = settings: read-out: apparent Kd; compound concentrations: 100 nM and 1000 nM (sheet 'Samples'), CATDS: 5.2169605073521003E-2; n = 1
# ICK = settings: read-out: apparent Kd; compound concentrations: 100 nM and 1000 nM (sheet 'Samples'), CATDS: 4.7896181585756002E-2; n = 1
# LATS1 = settings: read-out: apparent Kd; compound concentrations: 100 nM and 1000 nM (sheet 'Samples'), CATDS: 4.4770495584516998E-2; n = 1
# MAP2K5 = settings: read-out: apparent Kd; compound concentrations: 100 nM and 1000 nM (sheet 'Samples'), CATDS: 0.11655274425704; n = 1
# MAP3K2 = settings: read-out: apparent Kd; compound concentrations: 100 nM and 1000 nM (sheet 'Samples'), CATDS: 4.6082371307615597E-2; n = 1
# MAP3K4 = settings: read-out: apparent Kd; compound concentrations: 100 nM and 1000 nM (sheet 'Samples'), CATDS: 4.8228704879059399E-2; n = 1
# MAP4K1 = settings: read-out: apparent Kd; compound concentrations: 100 nM and 1000 nM (sheet 'Samples'), CATDS: 4.8558197444370697E-2; n = 1
# MAP4K2 = settings: read-out: apparent Kd; compound concentrations: 100 nM and 1000 nM (sheet 'Samples'), CATDS: 5.6009475369740498E-2; n = 1
# MAP4K3 = settings: read-out: apparent Kd; compound concentrations: 100 nM and 1000 nM (sheet 'Samples'), CATDS: 7.0202424980237099E-2; n = 1
# NEK1 = settings: read-out: apparent Kd; compound concentrations: 100 nM and 1000 nM (sheet 'Samples'), CATDS: 8.0496381389801502E-2; n = 1
# NEK2 = settings: read-out: apparent Kd; compound concentrations: 100 nM and 1000 nM (sheet 'Samples'), CATDS: 4.3015896259207202E-2; n = 1
# PKMYT1 = settings: read-out: apparent Kd; compound concentrations: 100 nM and 1000 nM (sheet 'Samples'), CATDS: 4.44842965705885E-2; n = 1
# PTK6 = settings: read-out: apparent Kd; compound concentrations: 100 nM and 1000 nM (sheet 'Samples'), CATDS: 5.5693628002095402E-2; n = 1
# RAF1 = settings: read-out: apparent Kd; compound concentrations: 100 nM and 1000 nM (sheet 'Samples'), CATDS: 4.9993718202349699E-2; n = 1
# ATM = settings: read-out: apparent Kd; compound concentrations: 100 nM and 1000 nM (sheet 'Samples'), CATDS: 0.45876429377403; n = 1
# GSK3A = settings: read-out: apparent Kd, n = 1
# MTHFD1 = settings: read-out: apparent Kd; compound concentrations: 100 nM and 1000 nM (sheet 'Samples'), CATDS: 0.40947747984703597; n = 1
# AKT2 = settings: read-out: apparent Kd; compound concentrations: 100 nM and 1000 nM (sheet 'Samples'), CATDS: 0.30677432174967101; n = 1
# CDK6 = settings: read-out: apparent Kd; compound concentrations: 100 nM and 1000 nM (sheet 'Samples'), CATDS: 0.31503634964043797; n = 1
# MAPKAPK2 = settings: read-out: apparent Kd; compound concentrations: 100 nM and 1000 nM (sheet 'Samples'), CATDS: 0.38970586087063103; n = 1
# AKT3 = settings: read-out: apparent Kd, n = 1
# FLT3 = settings: read-out: apparent Kd; compound concentrations: 100 nM and 1000 nM (sheet 'Samples'), CATDS: 0.41420685455441397; n = 1
# MYLK3 = settings: read-out: apparent Kd; compound concentrations: 100 nM and 1000 nM (sheet 'Samples'), CATDS: 0.45144948525054202; n = 1
# GSK3B = settings: read-out: apparent Kd; compound concentrations:100 nM and 1000 nM (sheet 'Samples'); n = 1
# MAP2K2 = settings: read-out: apparent Kd; compound concentrations:100 nM and 1000 nM (sheet 'Samples'); n = 1
# SKIV2L2 = settings: read-out: apparent Kd; compound concentrations:100 nM and 1000 nM (sheet 'Samples'); n = 1
# [1] = compound concentrations:100 nM and 1000 nM (sheet 'Samples')
compound,measurement,setting,value
Cc1ccccc1CC(=O)N1CCc2cc(-c3cn(C)c4ncnc(N)c34)ccc21 [GSK2603346A],potency estimated from few doses,ARAF,0.942 µM
same,potency estimated from few doses,AURKB,0.547 µM
same,potency estimated from few doses,CDK10,1.45 µM
same,potency estimated from few doses,EIF2AK1,0.36 µM
same,potency estimated from few doses,FN3K,1.14 µM
same,potency estimated from few doses,ICK,1.41 µM
same,potency estimated from few doses,LATS1,1.68 µM
same,potency estimated from few doses,MAP2K5,0.287 µM
same,potency estimated from few doses,MAP3K2,1.55 µM
same,potency estimated from few doses,MAP3K4,1.38 µM
same,potency estimated from few doses,MAP4K1,1.36 µM
same,potency estimated from few doses,MAP4K2,0.979 µM
same,potency estimated from few doses,MAP4K3,0.632 µM
same,potency estimated from few doses,NEK1,0.501 µM
same,potency estimated from few doses,NEK2,1.89 µM
same,potency estimated from few doses,PKMYT1,1.71 µM
same,potency estimated from few doses,PTK6,0.991 µM
same,potency estimated from few doses,RAF1,1.26 µM
Cn1cc(C2=C(c3cn(C)c4cc(C(N)=O)ccc34)C(=O)NC2=O)c2ccccc21 [RO0319317-000],potency estimated from few doses,ATM,0.142 µM
same,potency estimated from few doses,"GSK3A; compound concentrations: 100 nM and 1000 nM (sheet 'Samples'), CATDS: 0.228409862678119",0.86 µM
same,potency estimated from few doses,MTHFD1,0.175 µM
N#Cc1c(NC(=O)c2ccccc2F)sc2c1CCCC2 [GW572738X],potency estimated from few doses,AKT2,2.34 µM
same,potency estimated from few doses,CDK6,2.2 µM
same,potency estimated from few doses,MAPKAPK2,1.46 µM
CS(=O)(=O)Nc1ccc(N/C=C2\C(=O)Nc3ccccc32)cc1 [GW278681X],potency estimated from few doses,"AKT3; compound concentrations: 100 nM and 1000 nM (sheet 'Samples'), CATDS: 0.228798391958558",1.78 µM
same,potency estimated from few doses,FLT3,0.358 µM
same,potency estimated from few doses,MYLK3,0.306 µM
O=C1NC(=O)C(c2ccc(Cl)cc2)=C1Nc1ccc(Cl)c(C(=O)O)c1 [SB-360741],potency estimated from few doses,AKT3; [1],1.53 µM
same,potency estimated from few doses,GSK3A; [1],0.601 µM
same,potency estimated from few doses,GSK3B,1.31 µM
same,potency estimated from few doses,MAP2K2,0.14 µM
same,potency estimated from few doses,SKIV2L2,1.36 µM
